# Hits are enriched below; roughly 7.2% of the tested compounds scored in any of these assays.
# Bfl-1 A1 inh = caspase 3/7 activation in MEF A1-2A-BIM cells, primary screen, A1 inhibitor project, cell-based, luminescence, HTS; caspase activation, % (test concentration not listed); actives 0.066% (n = 330,000); Caspase-Glo 3/7 luminescence, 3 h; percent of clofoctol response, vehicle zero;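 active means over half of replicate activation scores above 10%, or exactly half above 10 with the replicate mean above 10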
# Efflux pump mplx = inhibitors of Candida efflux pumps in yeast, primary screen, S. cerevisiae, Nile Red, multiplex | inhibition, % at 10 µM | S. cerevisiae Candida pump triplex | actives 0.44% (n = 330,000);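 active means plate passing quality check with inhibition over a set limit, or well fluorescence over plate mean plus 4 SD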;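 further: Nile Red retained in pooled yeast measured as flow cytometry median fluorescence; higher means more Nile Red kept so more efflux inhibition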
# ALR inh = inhibitors of human ALR sulfhydryl oxidase, primary screen, biochemical, H2O2 detection, HRP-luminol luminescence, single point; FAD-linked sulfhydryl oxidase ALR (Homo sapiens), P55789; purified ALR, DTT oxidation; inhibition, % (test concentration not listed); actives 3.8% (n = 290,000);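 active means mean replicate inhibition above about 79%, with every replicate also reaching it, limit read from the data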
# Mot1-301 SUMO = yeast Mot1-301 growth rescue at high temperature, primary screen, SUMOylation pathway inhibitor project, S. cerevisiae, ATP luminescence, 38.5C. actives 1% (n = 320,000). S. cerevisiae Mot1-301 growth rescue; percent above DMSO median, 100 means doubled. growth rescue, % at 18.8 µM. AID 2716, 2010;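 active means every valid replicate shows activation above 250% relative to neutral control wells; inactive means the rest, any valid replicate at or below 250%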
# AHR activator = AHR activators, primary screen, cell-based, luminescence, luciferase reporter, human | Aryl hydrocarbon receptor (Homo sapiens), P35869 | AHR-responsive luciferase reporter cells | activation, % at 5 µM | actives 2.5% (n = 320,000); in the data active means activation above about 47%
# Target sequence (P35869 whole entry, looked up): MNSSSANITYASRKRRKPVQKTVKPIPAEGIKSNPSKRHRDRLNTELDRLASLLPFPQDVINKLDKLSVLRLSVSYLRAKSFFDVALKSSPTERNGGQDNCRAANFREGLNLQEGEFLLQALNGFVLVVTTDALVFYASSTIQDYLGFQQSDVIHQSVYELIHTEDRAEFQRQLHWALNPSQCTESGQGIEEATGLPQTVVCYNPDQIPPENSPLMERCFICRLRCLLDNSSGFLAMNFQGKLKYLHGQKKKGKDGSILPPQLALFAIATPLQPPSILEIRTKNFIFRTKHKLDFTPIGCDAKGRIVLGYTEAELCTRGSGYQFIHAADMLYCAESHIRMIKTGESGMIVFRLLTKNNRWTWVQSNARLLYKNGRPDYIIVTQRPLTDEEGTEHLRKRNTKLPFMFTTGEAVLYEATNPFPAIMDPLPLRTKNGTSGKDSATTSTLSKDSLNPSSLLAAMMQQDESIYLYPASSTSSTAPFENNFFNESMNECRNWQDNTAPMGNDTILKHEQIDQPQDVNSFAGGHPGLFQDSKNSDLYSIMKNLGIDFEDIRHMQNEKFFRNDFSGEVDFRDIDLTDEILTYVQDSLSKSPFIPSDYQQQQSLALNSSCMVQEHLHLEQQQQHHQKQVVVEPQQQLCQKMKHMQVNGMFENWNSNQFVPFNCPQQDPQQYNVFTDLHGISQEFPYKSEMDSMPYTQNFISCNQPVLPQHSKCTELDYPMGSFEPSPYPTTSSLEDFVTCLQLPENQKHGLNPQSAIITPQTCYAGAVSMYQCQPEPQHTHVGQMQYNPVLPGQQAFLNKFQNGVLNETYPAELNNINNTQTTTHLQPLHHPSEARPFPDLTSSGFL
# VLA-4 inh = inhibition in human VLA-4 binding assay, primary screen, VLA-4 allosteric modulator project, MLPCN library, flow cytometry, VLA-4 expressing cells | Integrin alpha-4 (Homo sapiens), P13612 | ligand binding flow cytometry | inhibition, % (about 7 µM as worked out from the volumes in the protocol) | actives 0.2% (n = 330,000) | AID 2557, 2010; in the data active means inhibition above about 50%
# VLA-4 mod pick = retest of VLA-4 allosteric modulators, confirmation, cell-based, cherry-picked plates, U937, HUTS-21 LIBS antibody; shares compounds with VLA-4 inh; U937 cells, HUTS-21 LIBS mAb binding, flow cytometry; LDV ligand present at threefold Kd; inhibition, % at 6.7 µM; actives 2% (n = 1,300); AID 2813, 2010; in the data active means inhibition above about 40%
# Hits are given with their value; – = inactive; · = not tested or not shown.
SMILES,Bfl-1 A1 inh,Efflux pump mplx,ALR inh,Mot1-301 SUMO,AHR activator,VLA-4 inh,VLA-4 mod pick
CCOC(=O)c1c(NC(=O)C2c3ccccc3Oc3ccccc32)sc(C(=O)N(CC)CC)c1C,–,–,·,–,–,–,–
CCOC(=O)c1sc2nc(C)nc(SCC(=O)N(C)C3CCS(=O)(=O)C3)c2c1C (stereo not given),–,–,–,–,–,–,–
O=C1CCN(CCCc2ccccc2)CCN1[C@H](CO)Cc1ccccc1,–,–,–,–,–,54,–
Nc1cc(N)nc(SCC(=O)NCc2ccc3c(c2)OCO3)n1,–,–,–,–,–,–,·
COc1ccc(CNC(=O)C2CCCN(C(=O)Nc3ccccc3OC)C2)cc1 (stereo not given),–,–,·,–,–,–,·
CCC(=O)c1cn(CC(=O)Nc2ccccc2F)c2ccccc12,–,–,–,–,–,–,–
CN1C(=O)Cc2cc(S(=O)(=O)Nc3ccc(N4CCOCC4)cc3)ccc21,–,–,–,–,–,–,–
Cc1ccc(C(=O)c2cc([N+](=O)[O-])ccc2N2CC(C)OC(C)C2)cc1 (stereo not given),–,–,–,–,–,–,–
CCOc1cc(C(=O)NCCCNC(=O)c2cc(OCC)c(OCC)c(OCC)c2)cc(OCC)c1OCC,–,–,–,–,–,–,·
Cc1ccc(-c2nn3c(-c4ccco4)nnc3c3ccccc23)cc1S(=O)(=O)NCC1CCCO1 (stereo not given),–,–,–,–,–,–,–
N#CC(C#N)=C1C=CC=CN1/C(=C\c1ccco1)C(=O)c1ccc(-c2ccccc2)cc1,–,–,–,–,–,50,–
Cc1c(C(=O)N2CCN(c3ccccc3)CC2)oc2c(F)cccc12,–,–,–,–,–,–,·
COc1ccc(N2C(=O)CC(N(Cc3ccc(S(N)(=O)=O)cc3)C(C)=O)C2=O)cc1 (stereo not given),–,–,–,–,–,–,–
CCOc1ccc(S(=O)(=O)N2CCCCC2)cc1NC(=O)CC1OC(=O)c2ccccc21 (stereo not given),–,–,–,–,–,–,·
O=C(/C=C/c1ccccc1)NNc1ccc(Cl)cc1,–,–,–,–,–,55.1,–
O=C(CSc1nnc(-c2ccncc2)n1Cc1ccco1)Nc1cccc(O)c1,–,–,–,–,–,–,·
COc1cccc(C(=O)N/N=C/c2cn[nH]c2-c2ccc(OC)cc2OC)c1,–,–,·,–,–,–,·
C=CCN1CCS(=O)(=O)N(Cc2ccccc2)[C@@H](C(C)C)C1=O,·,–,·,·,·,·,·
CCC(C(=O)NCCCN1CCCCCC1)n1nc(C)c2sc3ccccc3c2c1=O (stereo not given),–,–,–,–,–,–,·
CCNC(=O)C(=O)NCc1ccncc1,–,–,–,–,–,–,·
C=CCNC(=O)c1cc2c(=O)n3cccc(C)c3nc2s1,–,–,–,–,–,–,·
Cc1ccc(C(=O)N2CCC(C)CC2)cc1NC1=NC2CS(=O)(=O)CC2S1 (stereo not given),–,–,·,–,–,66.6,–
N=c1n(CCO)c2ccccc2n1CCOc1ccc(Cl)cc1Cl,–,–,–,–,–,53.6,–
COC(=O)c1c(C)[nH]c(C(=O)C(C)OC(=O)C2CC2)c1C (stereo not given),–,–,–,–,–,–,–
COc1ccc(CCNC(=O)CSCC(=O)Nc2ccccc2)cc1OC,–,–,–,–,–,–,·
SMILES,Bfl-1 A1 inh,Efflux pump mplx,ALR inh,Mot1-301 SUMO,AHR activator,VLA-4 inh,VLA-4 mod pick
CCOc1ccc(-c2c(C(=O)N/N=C(\C)c3ccco3)nnn2-c2nonc2N)cc1,–,–,–,–,–,–,·
N/C(=N\OC(=O)c1ccc2c(c1)OCO2)c1cccc(Br)c1,–,–,–,–,–,–,·
Cc1ccc(C(=O)OCC(=O)Nc2ccc(S(N)(=O)=O)cc2)c(O)c1,–,–,–,–,–,–,–
CCCNC(=O)C1(O)c2cc(Br)ccc2NC(=O)N1c1ccc(Cl)cc1 (stereo not given),–,–,–,–,–,–,·
O=C(c1cc(-c2cccs2)nc2ccccc12)N1CCN(S(=O)(=O)c2cccc(F)c2)CC1,–,–,–,–,–,91.2,–
C[C@H](NCCc1ccc(O)cc1)[C@H](O)c1ccc(O)cc1,–,–,–,–,–,52,–
COc1ccc(N(CC(=O)Nc2cc(C)ccc2C)S(=O)(=O)c2c(C)[nH]c(=O)[nH]c2=O)cc1,–,–,–,–,–,–,–
Cc1ccc(N(CC(=O)Nc2ccc(Br)c(C)c2)S(=O)(=O)c2c(C)[nH]c(=O)[nH]c2=O)cc1,–,–,–,–,–,–,–
CCC(CC)NC(=O)Nc1ccc(F)c(Cl)c1,–,–,–,–,–,64.1,–
CC(=O)Oc1ccc(NC(=O)Cc2ccccc2)c(C(=O)O)c1,–,–,–,–,–,51.6,–
CCOC(=O)C(=O)NCC(c1cccs1)S(=O)(=O)c1ccc(Cl)cc1 (stereo not given),–,–,–,–,–,–,·
CCOC(=O)N1CCN(Cc2nc3cc(NC(=O)CC(C)C)ccc3n2CC)CC1,–,–,–,–,–,51.0,–
COc1ccc(/C=N/NC(=O)CCc2n[nH]c(=O)[nH]c2=O)cc1O,–,–,99.3,–,–,–,–
COc1ccc(-c2cnn3c4c(c(C)nc23)CCN4C(C)C)cc1OC,·,–,–,–,–,–,·
COc1ccc(OC)c(N(CC(=O)Nc2cccnc2)S(=O)(=O)c2ccccc2)c1,–,–,–,–,–,63.1,–
CCOC(=O)c1c(-c2ccccc2)csc1NC(=O)CCN1CCOCC1,–,–,–,–,–,–,·
Cc1cccc(-c2noc(C(C)NC(=O)c3ccco3)n2)c1 (stereo not given),–,–,–,–,–,–,·
C1CCc2c(nc3nnnn3c2NC2CCCC2)C1,–,–,–,–,–,–,·
COc1cc(/C=N/N2CCN(Cc3ccccc3)CC2)cc(OC)c1OC(C)=O,–,–,–,–,–,–,·
CCOC(=O)c1nnc(-c2ccc(C)cc2)nc1Sc1cccc(Cl)c1,–,–,·,–,–,–,·
Cc1ccnc(Nc2nc(-c3ccc(O)cc3)cs2)c1,–,–,–,–,–,–,·
O=C(CC(SCCO)c1ccc2c(c1)OCO2)c1cccs1 (stereo not given),–,–,–,–,–,–,·
N#Cc1ccc(CNC(=O)N2CCOCC2)cc1,–,–,–,·,–,–,–

# Assay outcomes: PubChem BioAssay, several laboratories
